Test results published in PubChem BioAssay (NCI).
About 83,000 compounds went through this panel and 20% of them were active in at least one assay; those are over-represented in the sample as a whole.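 Negative percent growth values reflect cell death: -40 means 40% of the cells present at the start died, and -100 means all died.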 Unmarked numbers belong to inactive results. Activity calls are given as the source filed them. How the source made its calls: active means growth percent below 10; inactive means the rest.

What was measured:
Experiment in all cases: NCI-60 one-dose screen, 48 h (100 = growth as untreated, 0 = no growth, -100 = all killed)
Conditions in all cases: 10 µM unless noted
NCI-H23 lung = tested on: NCI-H23 lung
NCI-H226 lung = tested on: NCI-H226 lung
NCI-H322M lung = tested on: NCI-H322M lung
HOP-62 NSCLC = tested on: HOP-62 NSCLC
NCI-H460 lung = tested on: NCI-H460 lung
NCI-H522 lung = tested on: NCI-H522 lung
A549/ATCC NSCLC = tested on: A549/ATCC NSCLC
786-0 renal = tested on: 786-0 renal
COLO 205 colon = tested on: COLO 205 colon
DU-145 prostate = tested on: DU-145 prostate
K-562 leukemia = tested on: K-562 leukemia
MALME-3M melanoma = tested on: MALME-3M melanoma
MDA-MB-231 breast = tested on: MDA-MB-231 breast
RXF 393 renal = tested on: RXF 393 renal
SF-268 CNS = tested on: SF-268 CNS
SF-295 CNS = tested on: SF-295 CNS
SF-539 CNS = tested on: SF-539 CNS
UACC-257 melanoma = tested on: UACC-257 melanoma
M14 melanoma = tested on: M14 melanoma

Structure (SMILES)	growth (NCI-H23 lung)	growth (NCI-H226 lung)	growth (NCI-H322M lung)	growth (HOP-62 NSCLC)	growth (NCI-H460 lung)	growth (NCI-H522 lung)	growth (A549/ATCC NSCLC)	growth (786-0 renal)	growth (COLO 205 colon)	growth (DU-145 prostate)	growth (K-562 leukemia)	growth (MALME-3M melanoma)	growth (MDA-MB-231 breast)	growth (RXF 393 renal)	growth (SF-268 CNS)	growth (SF-295 CNS)	growth (SF-539 CNS)	growth (UACC-257 melanoma)	growth (M14 melanoma)
O=C(c1ccccc1)C(CCc1ccccn1)CCc1ccccn1	106%	104%	117%	93.1%	110%	89.5%	98.3%	98.4%	105%	101%	96.2%	82.4%	99.5%	120%	101%	110%	103%	109%	93.7%
NC(N)=N/N=C/c1ccc(Cl)cc1	99.7%	80.1%	105%	75%	53.6%	79.9%	92.1%	97.1%	77.6%	73.8%	14%	88.3%	97.5%	89.3%	68.5%	81.9%	99.1%	80.7%	66.2%
CCN(CC)CC(=O)Nc1c(C)ccc(N)c1C	101%	98.4%	90.2%	94.2%	108%	74.4%	100%	93.4%	97.6%	107%	128%	90.5%	107%	116%	102%	97%	99.6%	105%	101%
NS(=O)(=O)c1ccc(CCn2c(SCC(=O)N/N=C/c3cccnc3)nc3ccccc3c2=O)cc1	93.3%	83%	101%	83.3%	90.5%	68.5%	97.3%	92.4%	97.3%	98.9%	61%	81.7%	98.5%	93.4%	89.7%	85.7%	104%	107%	94.7%
CCC(=O)NC1=C(Cl)C(=O)C(NC(=O)CC)=C(Cl)C1=O	94%	113%	107%	111%	108%	-82.7% (active)	103%	105%	-91.4% (active)	44.3%	-24.3% (active)	-63.4% (active)	91.6%	39.9%	118%	137%	117%	107%	93.7%
COc1ccc(-c2cc(C(=O)Nc3ccc(C)cc3)nc3[nH]c(=O)sc23)cc1	75.4%	80.1%	78.5%	84.7%	68.8%	24.3%	50.6%	65.2%	78.8%	89.6%	61.9%	73.3%	86.3%	85.8%	88.7%	70.7%	75.6%	51.4%	70.8%
Brc1ccsc1Br	107%	104%	125%	93.4%	111%	95.9%	105%	108%	103%	126%	108%	114%	116%	117%	113%	126%	106%	111%	106%
Cc1ccc(NC(=O)c2cc(NCc3cc(O)ccc3O)ccc2O)cc1	92.9%	95.4%	101%	97.9%	102%	-27.5% (active)	80.5%	101%	105%	106%	70.9%	97.9%	78.5%	87.5%	83.5%	116%	84.3%	78.9%	107%
CCCCSc1ncnc2c1ncn2C1CCCCO1 (centres undefined)	106%	107%	114%	105%	111%	106%	105%	97.9%	108%	121%	97%	115%	110%	120%	106%	111%	104%	108%	103%
O=c1nc(-c2ccccc2)c2cc(-c3ccc(N4CCOCC4)cc3)ccc2[nH]1	86.3%	72.1%	68.9%	73.7%	79.7%	68.3%	64.3%	78.6%	82.5%	79.7%	71.8%	98.4%	78.4%	73.4%	94.3%	88.6%	94.9%	71.6%	92.3%
Cc1cc(C#Cc2ccc(C(C)(C)C)cc2)ccc1-n1c(/C=C/c2c(Cl)cccc2Cl)nc2ccccc2c1=O	97.9%	108%	92.8%	104%	96.3%	105%	95.8%	109%	103%	110%	101%	116%	122%	127%	96.8%	97.9%	106%	110%	106%
O=C(Nc1ccc(Br)cc1)c1ccc(Cl)c(Cl)c1	26.2%	61.8%	42.3%	98.3%	14%	60.2%	63.4%	73.1%	83.9%	34.7%	12.9%	48.5%	56%	112%	73.6%	6.6% (active)	67.5%	102%	64.5%
N=c1nc(N2CCCCC2)cc(N)n1O	115%	92.7%	126%	101%	113%	103%	103%	117%	106%	114%	116%	145%	108%	108%	109%	103%	116%	99.8%	123%
CCCCCCCC/C=C/CCCCCCCC1=NC(C)(C)CN1c1ccccc1	89.1%	99%	116%	100%	103%	65.1%	91.6%	81.8%	97.8%	97.2%	65.9%	115%	103%	85%	91.9%	-5.3% (active)	96.9%	90.2%	99.7%
CCCCCCCOc1cccc(/C=C2\N=C3SCCCN3C2=O)c1	97.3%	93.7%	101%	108%	103%	62.3%	91.8%	92.5%	92.9%	94.5%	90.4%	139%	87.7%	116%	103%	93.8%	111%	114%	102%
CCCCCCCCCCCCCCCCCC(=O)[O][Sn]([CH2]CCC)([CH2]CCC)[CH2]CCC	-81.7% (active)	-74.6% (active)	-91.4% (active)	-89.5% (active)	-88.9% (active)	-54.3% (active)	-84.1% (active)	-100% (active)	-80.9% (active)	-100% (active)	-42.8% (active)	-85.9% (active)	-57.8% (active)	-98% (active)	-92.8% (active)	-85.3% (active)	-81.6% (active)	-86.1% (active)	-91.1% (active)
